Laboratory results taken from PubChem BioAssay (EPA / NIEHS).
“And” between values parts separate entries of the source, which are not always exact repeats. Equal entries are not always repeated. Some structures have more than one record in an assay (separate samples or runs), and their calls can disagree. The source made the active and inactive calls. The calls were made as follows: active = hit-call score of the fitted dose curve at least 0.9, where 1 is the maximum; inactive = score below 0.9.

Legend:
[1] = ATG_GLI_CIS: Attagene CIS-FACTORIAL HepG2 Assay for human Zinc Finger Protein GLI1 (AID 2282945); details: HepG2, Attagene cis-factorial reporter mRNA, GLI element; actives raise or lower the signal
In short: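 Transiently transfected HepG2 cells report endogenous transcription factor activity via cis-element-driven reporter units. After 24 h compound exposure, reporter mRNA was measured by RT-PCR with capillary electrophoresis; bidirectional fitting against DMSO baseline.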

[2] = ATG_ISRE_CIS: Attagene CIS-FACTORIAL HepG2 Assay for human Interferon Regulatory Factor 1 (IRF1) binding to an Interferon-Stimulated Response Element (ISRE) (AID 2282948); details: HepG2 ISRE cis-reporter (Attagene), mRNA transcription readout; actives raise or lower the signal
In short: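 Read-out: fluorescent RT-PCR products resolved by capillary electrophoresis, reporting endogenous transcription factor activity via ISRE-driven reporter mRNA in transfected HepG2 cells dosed for 24 h; gain or loss fitted relative to DMSO.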

[3] = ATG_M_32_CIS: Attagene CIS-FACTORIAL HepG2 Assay for M32 Transcription Factor (Internal Marker) (AID 2282949); details: HepG2 Attagene cis-factorial M32 reporter, mRNA; actives raise or lower the signal;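 also: background control marker of the multiplexed CIS panel rather than a real target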
In short: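 Transient MRTU transfection of HepG2; 24 h compound treatment; TriZol RNA, oligo(dT) RT, reporter PCR, 6-FAM primer extension, HpaI cut, CE. Gain/loss of signal vs DMSO.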

[4] = ATG_M_06_CIS: Attagene CIS-FACTORIAL HepG2 Assay for M06 Transcription Factor (Internal Marker) (AID 2282950); details: HepG2 Attagene CIS-FACTORIAL M06 internal marker reporter; actives raise or lower the signal
In short: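 Measured 24 h post-dosing in transiently transfected HepG2 cells, this internal-marker endpoint reports reporter mRNA via RT-PCR with fluorescent primer extension and capillary electrophoresis. DMSO served as negative control and baseline for bidirectional fitting.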

[5] = biological target: Hypoxia-inducible factor 1-alpha (Homo sapiens) (UniProt Q16665); experiment: ATG_HIF1a_CIS: Attagene CIS-FACTORIAL HepG2 Assay for human Hypoxia Inducible Factor 1 (HIF1A) (AID 2282951); details: HepG2 Attagene cis-factorial HIF1a reporter transcription; actives raise or lower the signal
In short: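 RT-PCR/capillary electrophoresis fluorescence readout of reporter transcripts from endogenous-TF-driven cis elements in transfected HepG2 cells, 24 h exposure; activity fitted in both directions against DMSO controls.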

[6] = biological target: Hepatocyte nuclear factor 6 (Homo sapiens) (UniProt Q9UBC0); experiment: ATG_HNF6_CIS: Attagene CIS-FACTORIAL HepG2 Assay for human Hepatocyte Nuclear Factor 6 (HNF6) (AID 2282952); details: HepG2 Attagene cis-factorial HNF6 reporter transcription; actives raise or lower the signal
In short: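 Using cis-element reporters in HepG2 liver cells, the assay tracks endogenous factor-driven transcription 24 h post-dosing. Signal comes from 6-FAM-labelled, HpaI-digested RT-PCR fragments, with gain or loss scored against DMSO.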

[7] = biological target: Heat shock factor protein 1 (Homo sapiens) (UniProt Q00613); experiment: ATG_HSE_CIS: Attagene CIS-FACTORIAL HepG2 Assay for human Heat Shock Transcription Factor 1 (HSE) (AID 2282953); details: HepG2 HSE cis-reporter, Attagene RNA transcription; actives raise or lower the signal
In short: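 Reporter mRNA induction in HepG2 is measured 24 h after dosing, using transiently transfected multiplexed cis-regulated reporter units. Signal comes from capillary electrophoresis of labelled RT-PCR products, with DMSO as negative control.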

[8] = ATG_MRE_CIS: Attagene CIS-FACTORIAL HepG2 Assay for human Metal Responsive Element (MRE) (AID 2282954); details: HepG2 MRE cis-reporter transcription, Attagene multiplex; actives raise or lower the signal
In short: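 RT-PCR/capillary electrophoresis readout of reporter mRNA, 24 h post-dosing, in HepG2 cells transfected with multiplexed cis-regulated reporter constructs. Gain or loss of signal fitted bidirectionally against DMSO baseline.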

[9] = biological target: Bile acid receptor (Homo sapiens) (UniProt Q96RI1); experiment: ATG_IR1_CIS: Attagene CIS-FACTORIAL HepG2 Assay for human Nuclear Receptor Subfamily 1 Group H Member 4 (NR1H4), IR1 submotif (AID 2282946); details: IR1 reporter transcription, actives raise or lower the signal
In short: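 Fluorescence of capillary-separated, HpaI-digested RT-PCR reporter products gave IR1-element mRNA induction in HepG2 cells 24 h after dosing. Endogenous transcription factors drove the cis-regulated reporters; activity was fitted bidirectionally against DMSO.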

[10] = ATG_GRE_CIS: Attagene CIS-FACTORIAL HepG2 Assay for human Glucocorticoid Response Elements (GRE) (AID 2282947); details: HepG2 GRE cis-reporter, Attagene multiplex mRNA; actives raise or lower the signal
In short: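 Read-out: fluorescent reporter-transcript fragments separated by capillary electrophoresis after RT-PCR. Transiently transfected HepG2 cells carrying cis-element-driven reporter units were dosed for 24 h; gain or loss of signal fitted against DMSO control.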

Heat shock factor protein 1 (Homo sapiens), sequence (Q00613 whole entry, looked up): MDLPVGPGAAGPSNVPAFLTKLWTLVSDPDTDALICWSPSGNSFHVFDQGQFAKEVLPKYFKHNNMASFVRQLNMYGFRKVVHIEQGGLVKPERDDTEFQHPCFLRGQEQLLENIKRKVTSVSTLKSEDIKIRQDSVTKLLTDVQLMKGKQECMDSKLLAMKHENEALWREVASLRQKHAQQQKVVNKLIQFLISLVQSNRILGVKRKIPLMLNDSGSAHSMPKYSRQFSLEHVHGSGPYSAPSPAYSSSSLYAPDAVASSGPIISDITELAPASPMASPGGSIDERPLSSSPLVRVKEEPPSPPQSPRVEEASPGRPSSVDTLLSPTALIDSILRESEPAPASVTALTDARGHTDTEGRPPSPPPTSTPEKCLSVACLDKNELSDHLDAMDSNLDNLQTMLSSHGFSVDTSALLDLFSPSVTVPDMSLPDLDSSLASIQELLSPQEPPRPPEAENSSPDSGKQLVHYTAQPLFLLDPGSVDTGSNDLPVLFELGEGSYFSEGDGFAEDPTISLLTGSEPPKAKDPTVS
Hypoxia-inducible factor 1-alpha (Homo sapiens), sequence (Q16665 whole entry, looked up): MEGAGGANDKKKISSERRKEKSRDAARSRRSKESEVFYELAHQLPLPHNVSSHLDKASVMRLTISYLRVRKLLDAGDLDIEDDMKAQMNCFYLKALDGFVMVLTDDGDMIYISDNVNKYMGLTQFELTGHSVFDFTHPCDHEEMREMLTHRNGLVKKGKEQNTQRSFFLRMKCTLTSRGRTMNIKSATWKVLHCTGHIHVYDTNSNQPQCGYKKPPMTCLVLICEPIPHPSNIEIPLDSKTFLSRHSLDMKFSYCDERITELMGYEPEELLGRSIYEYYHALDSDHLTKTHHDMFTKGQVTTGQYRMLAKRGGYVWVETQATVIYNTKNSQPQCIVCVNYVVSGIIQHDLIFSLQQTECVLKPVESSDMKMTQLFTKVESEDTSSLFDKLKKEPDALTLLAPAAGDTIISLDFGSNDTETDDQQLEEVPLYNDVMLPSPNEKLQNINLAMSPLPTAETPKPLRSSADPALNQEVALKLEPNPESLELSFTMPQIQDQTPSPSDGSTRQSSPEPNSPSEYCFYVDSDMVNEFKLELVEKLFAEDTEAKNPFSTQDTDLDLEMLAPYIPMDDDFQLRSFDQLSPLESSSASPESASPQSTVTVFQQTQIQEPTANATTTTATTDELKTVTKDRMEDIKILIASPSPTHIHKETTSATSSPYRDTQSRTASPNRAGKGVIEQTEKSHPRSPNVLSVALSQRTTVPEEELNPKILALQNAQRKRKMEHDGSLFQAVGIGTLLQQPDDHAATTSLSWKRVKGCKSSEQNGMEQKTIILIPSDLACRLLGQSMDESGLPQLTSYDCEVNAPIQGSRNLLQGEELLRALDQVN
Hepatocyte nuclear factor 6 (Homo sapiens), sequence (Q9UBC0 whole entry, looked up, the tested form may be a part): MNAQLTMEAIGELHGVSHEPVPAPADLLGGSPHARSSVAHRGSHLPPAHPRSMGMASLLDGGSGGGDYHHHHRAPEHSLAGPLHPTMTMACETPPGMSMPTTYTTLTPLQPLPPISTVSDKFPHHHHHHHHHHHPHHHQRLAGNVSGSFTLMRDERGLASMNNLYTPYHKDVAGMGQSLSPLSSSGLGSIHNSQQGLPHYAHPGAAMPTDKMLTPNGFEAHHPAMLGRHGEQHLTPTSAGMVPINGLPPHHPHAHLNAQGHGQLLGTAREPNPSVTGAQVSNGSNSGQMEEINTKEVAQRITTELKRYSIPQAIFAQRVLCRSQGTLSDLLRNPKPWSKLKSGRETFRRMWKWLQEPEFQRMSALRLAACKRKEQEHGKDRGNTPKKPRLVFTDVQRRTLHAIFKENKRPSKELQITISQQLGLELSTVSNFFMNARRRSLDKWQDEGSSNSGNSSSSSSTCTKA
Bile acid receptor (Homo sapiens), sequence (Q96RI1 whole entry, looked up): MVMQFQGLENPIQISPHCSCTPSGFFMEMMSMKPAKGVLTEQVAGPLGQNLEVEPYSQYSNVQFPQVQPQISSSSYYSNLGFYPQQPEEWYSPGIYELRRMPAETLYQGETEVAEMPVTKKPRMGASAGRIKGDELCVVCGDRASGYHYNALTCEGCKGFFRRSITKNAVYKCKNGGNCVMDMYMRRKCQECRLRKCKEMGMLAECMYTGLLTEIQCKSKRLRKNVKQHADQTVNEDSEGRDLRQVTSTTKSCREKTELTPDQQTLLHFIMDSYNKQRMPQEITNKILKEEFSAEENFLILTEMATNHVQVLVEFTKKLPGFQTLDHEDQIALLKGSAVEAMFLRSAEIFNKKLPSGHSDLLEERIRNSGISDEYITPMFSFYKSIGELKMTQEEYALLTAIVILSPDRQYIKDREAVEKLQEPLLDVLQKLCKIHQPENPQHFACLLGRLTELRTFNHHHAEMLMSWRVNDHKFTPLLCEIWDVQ

SMILES	AC50 [1]	outcome [1]	AC50 [2]	outcome [2]	outcome [3]	outcome [4]	outcome [5]	outcome [6]	AC50 [7]	outcome [7]	AC50 [8]	outcome [8]	outcome [9]	outcome [10]	AC50 [9]	AC50 [5]	AC50 [3]	AC50 [10]	AC50 [6]
Oc1ccccc1-c1ccccc1	23 µM (active)	inactive	68.5 µM (active)	inactive	inactive	inactive	inactive	inactive	189 µM (active)	inactive	65.7 µM (active)	inactive	–	–	–	–	–	–	–
COc1nc(NC(C)C)nc(NC(C)C)n1	–	inactive	–	inactive	inactive	inactive	inactive	inactive	–	inactive	–	inactive	inactive	inactive	–	–	–	–	–
Cc1ccc(-c2c(Cl)nc(C#N)n2S(=O)(=O)N(C)C)cc1	–	inactive	–	inactive	inactive	inactive	inactive	inactive	–	inactive	–	inactive	inactive	inactive	–	–	–	–	–
COC(=O)C(C)Oc1ccc(Oc2ccc(Cl)cc2Cl)cc1 (centres undefined)	–	inactive	–	inactive	inactive	inactive	inactive	inactive	–	inactive	–	inactive	inactive	inactive	76.5 µM (active)	–	–	–	–
CC1=C(C(=O)Nc2ccccc2)SCCO1	–	inactive	–	inactive	inactive	inactive	inactive	inactive	–	inactive	–	inactive	inactive	inactive	–	–	–	–	–
C#CCOS(=O)OC1CCCCC1Oc1ccc(C(C)(C)C)cc1 (centres undefined)	–	inactive	–	inactive	inactive	inactive	–	inactive	–	inactive	2.4 µM (active)	–	inactive	inactive	–	2.4 µM (active)	–	–	–
CN(C)C(=S)SSC(=S)N(C)C	–	inactive	–	inactive	inactive	inactive	inactive	inactive	–	inactive	–	inactive	inactive	inactive	–	–	–	–	–
C=CCC1=C(C)[C@@H](OC(=O)[C@@H]2[C@@H](C=C(C)C)C2(C)C)CC1=O	–	inactive	–	inactive	inactive	inactive	inactive	inactive	–	inactive	5.26 µM (active)	–	inactive	inactive	–	–	–	–	–
CC(C)C1(C)N=C(c2nc3ccccc3cc2C(=O)O)NC1=O (centres undefined)	–	inactive	–	inactive	inactive	inactive	inactive	inactive	–	inactive	–	inactive	inactive	inactive	–	–	–	–	–
COP(=S)(OC)Oc1nc(Cl)c(Cl)cc1Cl	64.9 µM (active)	–	–	inactive	inactive	inactive	inactive	inactive	–	inactive	–	inactive	inactive	inactive	–	–	–	–	–
CCCN(CCC)c1c([N+](=O)[O-])cc(S(N)(=O)=O)cc1[N+](=O)[O-]	–	inactive	–	inactive	inactive	inactive	inactive	inactive	–	inactive	–	inactive	inactive	inactive	–	–	–	–	–
CCOC(=O)C(Cl)Cc1cc(-n2nc(C)n(C(F)F)c2=O)c(F)cc1Cl (centres undefined)	–	inactive	–	inactive	inactive	inactive	inactive	inactive	–	inactive	–	inactive	inactive	inactive	–	–	–	–	–
COC(=O)N(OC)c1ccccc1COc1ccn(-c2ccc(Cl)cc2)n1	–	inactive	–	inactive	inactive	inactive	inactive	inactive	–	inactive	2.65 µM (active)	–	inactive	inactive	–	–	–	–	–
CCCC1COC(Cn2cncn2)(c2ccc(Cl)cc2Cl)O1 (centres undefined)	–	inactive	–	inactive	inactive	inactive	inactive	inactive	–	inactive	50 µM (active)	inactive	inactive	inactive	–	50 µM (active)	–	–	–
C=CCC1=C(C)C(OC(=O)C2C(C=C(C)C)C2(C)C)CC1=O (centres undefined)	67.2 µM (active) [middle of 5 runs]	inactive	–	inactive	inactive	inactive	inactive	inactive	74.8 µM (active) [middle of 6 runs]	–	43.8 µM (active) [middle of 6 runs]	–	inactive	inactive	54.7 µM (active)	35 µM (active) [middle of 4 runs]	107 µM (active)	–	–
C=CC1(C)OC(=O)N(c2cc(Cl)cc(Cl)c2)C1=O (centres undefined)	–	inactive	–	inactive	inactive	inactive	inactive	inactive	–	inactive	–	inactive	inactive	inactive	–	–	–	–	–
O=C(Nc1ccccc1)Nc1ccnc(Cl)c1	–	inactive	–	inactive	inactive	inactive	inactive	inactive	–	inactive	37 µM (active)	–	inactive	inactive	–	–	–	–	–
COP(N)(=O)SC (centres undefined)	–	inactive	–	inactive	inactive	inactive	inactive	inactive	–	inactive	–	inactive	inactive	inactive	–	–	–	–	–
CC(C)(C)c1ccc(CSc2cnn(C(C)(C)C)c(=O)c2Cl)cc1	–	inactive	9.92 µM (active)	–	inactive	inactive	–	inactive	21.8 µM (active)	–	7.83 µM (active)	–	inactive	inactive	–	0.407 µM (active)	–	–	–
Fc1ccc(Oc2ccnc3cc(Cl)cc(Cl)c23)cc1	–	inactive	–	inactive	inactive	inactive	inactive	inactive	–	inactive	–	inactive	inactive	inactive	–	–	–	–	–
CNC(=O)ON=CC(C)(C)SC	–	inactive	167 µM (active)	inactive	inactive	inactive	inactive	inactive	–	–	–	inactive	inactive	inactive	–	–	–	–	–
N#Cc1nn(-c2c(Cl)cc(C(F)(F)F)cc2Cl)c(N)c1S(=O)C(F)(F)F (centres undefined)	–	inactive	–	inactive	inactive	inactive	inactive	inactive	–	–	38.8 µM (active)	inactive	inactive	inactive	–	–	–	29 µM (active)	44.7 µM (active)
CC1COC(Cn2cncn2)(c2ccc(Oc3ccc(Cl)cc3)cc2Cl)O1 (centres undefined)	–	inactive	–	inactive	inactive	inactive	inactive	inactive	–	inactive	3.17 µM (active)	–	inactive	inactive	–	–	–	–	–
CCCCNC(=O)OCC#CI	51.8 µM (active)	inactive	33 µM (active)	inactive	inactive	inactive	inactive	inactive	25.6 µM (active)	inactive	35.9 µM (active)	inactive	inactive	inactive	160 µM (active)	–	–	–	–
CCc1nn(C)c(C(=O)NCc2ccc(C(C)(C)C)cc2)c1Cl	–	inactive	–	inactive	inactive	inactive	inactive	inactive	–	inactive	2.3 µM (active)	–	inactive	inactive	–	–	–	–	–
COc1ccc(C(c2ccc(OC)cc2)C(Cl)(Cl)Cl)cc1	–	inactive	–	inactive	inactive	inactive	inactive	inactive	–	inactive	65.1 µM (active) and 15.6 µM (active) and 11.9 µM (active)	inactive	inactive	inactive	21.6 µM (active)	3.88 µM (active)	–	–	–
